KCC2 mod – KCC2 (human) Cl- transport modulation; Q9H2X9; KCC2 cells, thallium flux FluoZin-2 fluorescence; B-score of Tl+ flux slope (higher = more flux/activation; lower = inhibition) at 10 µM; actives 2.2% (n = 190,000); AID 1456;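 active = thallium flux slope and its plate-corrected score both differing from the plate sample mean at a set confidence after two filtering rounds, in either direction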;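 also: slope of fluorescence scaled to starting intensity during 10 to 20 s after thallium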
L major viab – reduces viability of Leishmania major promastigotes. AID 1063. inhibition, % at 10 µM. actives 9% (n = 200,000). resazurin fluorescence viability; in the data active = inhibition above about 50%;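 also: promastigotes grown with compound for 44 hours at 28 °C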
Insulin prom inh – TRM-6 insulin promoter activity inhibition; TRM-6 cells (human fetal islet line), insulin promoter-eGFP reporter, imaging; reporter expression induced with tamoxifen; inhibition, % at 2 µM; actives 0.9% (n = 130,000); AID 1273;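 active = inhibition above the mean plus 3 SD, with well images judged a real hit on visual review, cut at about 60% in these data, passing the limit was not always enough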
Ins promoter up – MIN6 insulin promoter up-regulation. z-score at 5 µM. MIN6 insulin promoter-GFP reporter, high-content imaging; stronger effect = higher value. actives 0.3% (n = 190,000);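 active = z-score above 3 at 5 µM with at least 500 cells counted in the well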
ROMK primary – modulators of human ROMK potassium channel; B-score at 10 µM; P48048; actives 2% (n = 130,000); AID 1918; Tet-inducible ROMK, thallium flux fluorescence; actives lie on both sides;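 active = signal ratio slope over the read window, or its plate-corrected B-score, at least 3 SD from the plate mean, either direction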;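 also: B-score of the F/F0 ratio slope over 7 to 12 s after thallium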
WT yeast gro inh – growth inhibition of WT yeast, mitochondrial fusion screen; mitochondrial fusion phenotypic screen, WT strain; inhibition, % at 10 µM; actives 2.1% (n = 190,000); in the data active = inhibition above about 58%; tested in S. cerevisiae
Numbers without * were called inactive. Most compounds without a hit are left out; they make up all but 12% or so of the library.

What do the screens show for `CCN(c1ccccc1)S(=O)(=O)c1ccc(Cl)c(C(=O)NCCc2ccc(OC)cc2)c1`?
KCC2 mod: inactive; L major viab: 88.8*; Insulin prom inh: 20.5; Ins promoter up: 0.06; WT yeast gro inh: 8.3

What do the screens show for `CCOC(=O)C1(Cc2cccc(F)c2)CCN(CC2CC2)CC1`?
KCC2 mod: -0.554; L major viab: 5.2; Ins promoter up: 0.14; ROMK primary: 0.775; WT yeast gro inh: 5.1

How did Cc1cc(C)c(NC(=O)NC(=O)c2ccc(F)cc2)c(C)n1 do in these assays?
KCC2 mod: 0.151; L major viab: -4.2; Insulin prom inh: -37.5; Ins promoter up: -0.5; WT yeast gro inh: 29.3

What do the screens show for `COn1c(SCc2ccc(Cl)cc2)nc2ccccc2c1=O`?
KCC2 mod: 0.457; L major viab: 6.5; Insulin prom inh: -77.1; Ins promoter up: -0.43; WT yeast gro inh: 49.5

Results for CC(NC(=O)CCSc1nc(-c2ccc3c(c2)OCO3)cc(C(F)(F)F)n1)c1ccccc1 (stereo not drawn) ?
KCC2 mod: -1.41; L major viab: 62.3*; Insulin prom inh: -43.2; Ins promoter up: -0.27; WT yeast gro inh: 10.6

How did CCOC(=O)N1CCN(S(=O)(=O)c2ccc(C)cc2)C1c1ccccc1 (stereo not drawn) do in these assays?
L major viab: 1.7; Ins promoter up: -0.17; ROMK primary: 0.066; WT yeast gro inh: -5.0

Results for Cc1ccccc1NC(=O)CCC(=O)N/N=C/c1ccc(F)cc1 ?
KCC2 mod: -1.07; L major viab: -2.8; Ins promoter up: -0.13; WT yeast gro inh: -5.5

What do the screens show for `Cc1ncc(CO)c(/C=N/NC(=O)c2cc(Br)ccc2O)c1O`?
KCC2 mod: -2.77; L major viab: -8.9; Insulin prom inh: 35.7; Ins promoter up: 1.42; ROMK primary: -0.0871; WT yeast gro inh: 8.9

What do the screens show for `O=c1c2ccccc2n(Cc2ccc(F)cc2)c(=O)n1C1CCCC1`?
KCC2 mod: -1.35; L major viab: 12.3; Ins promoter up: -0.31; WT yeast gro inh: 77.3*

What do the screens show for `COc1ccc(NC(=O)N/C=C/c2ccccc2)cc1`?
KCC2 mod: -0.448; L major viab: -7.4; Insulin prom inh: -18.2; Ins promoter up: -0.35; ROMK primary: 0.79; WT yeast gro inh: -5.5

What do the screens show for `CCOC(=O)c1sc(NC(=O)Nc2cccc(Cl)c2)cc1C`?
KCC2 mod: 0.225; L major viab: 24.6; ROMK primary: -0.518; WT yeast gro inh: 67.2*

Results for CNC(=S)N1N=C(c2ccc(Br)cc2)CC1c1ccc(OC)cc1 (stereo not drawn) ?
KCC2 mod: -0.378; L major viab: 99.2*; Insulin prom inh: 17.2; Ins promoter up: -0.27; ROMK primary: 0.158; WT yeast gro inh: 37.5

Results for COC(=O)CCCn1c(C)cc(C(=O)CCl)c1C ?
KCC2 mod: 0.87; L major viab: 100.4*; Insulin prom inh: -14.3; Ins promoter up: 1.14; ROMK primary: -0.548; WT yeast gro inh: 16.1

Results for O=c1cc(N2CCc3ccccc3C2)[nH]c(=O)n1C1CCCCC1 ?
L major viab: 1.3; Insulin prom inh: -28.6; Ins promoter up: -0.83; ROMK primary: 0.401; WT yeast gro inh: 12.8

How did CCN(CC)S(=O)(=O)c1cccc(NC(=S)NC(=O)/C=C/c2ccc(S(=O)(=O)N3CCOCC3)cc2)c1 do in these assays?
KCC2 mod: 0.12; L major viab: 79.8*; Insulin prom inh: 6.9; Ins promoter up: 0.83; ROMK primary: 0.618; WT yeast gro inh: -2.4

What do the screens show for `CC(C)c1ccc(S(=O)(=O)c2cn(Cc3ccc(F)cc3)c3cc4c(cc3c2=O)OCO4)cc1`?
KCC2 mod: 0.54; L major viab: 98.1*; Insulin prom inh: -28.0; Ins promoter up: 0.3; ROMK primary: 0.0187; WT yeast gro inh: -3.3

How did CCCN1CCC(NC(=S)Nc2cccc(Cl)c2Cl)CC1 do in these assays?
KCC2 mod: -0.0743; L major viab: 81.5*; Ins promoter up: 0.01; ROMK primary: -0.0521; WT yeast gro inh: -12.6

What do the screens show for `Cc1cc(C)c2c(N)c(C(=O)c3ccc(Cl)cc3Cl)sc2n1`?
KCC2 mod: 0.851; L major viab: 100.1*; Ins promoter up: -0.67; ROMK primary: 1.29; WT yeast gro inh: 1.7

How did COC(=O)c1ccc(/C=C/c2ccc3cccc(OC(C)=O)c3n2)cc1 do in these assays?
KCC2 mod: -0.00309; L major viab: 4.2; Ins promoter up: 1.48; WT yeast gro inh: -2.5

Results for COc1ccc(-c2[nH]c(-c3ccccc3)nc2SCC(=O)NCc2ccco2)cc1OC ?
L major viab: 5.9; Ins promoter up: -0.54; WT yeast gro inh: 5.5

What do the screens show for `CN(C)c1cccc(N(C)C)c1CNC(=O)C(C)(C)C`?
KCC2 mod: -0.564; Ins promoter up: -0.3; ROMK primary: -0.571

Results for Cc1ccc(C)c(NC(=O)C(=O)NCc2ccccn2)c1 ?
KCC2 mod: -0.442; L major viab: 64.3*; Insulin prom inh: 15.8; ROMK primary: 0.165; WT yeast gro inh: 1.0

How did CCn1c(-c2cc(-c3ccc(C)c(C)c3)nc3ccccc23)n[nH]c1=S do in these assays?
KCC2 mod: 1.31; L major viab: 33.3; Insulin prom inh: 20.0; ROMK primary: 0.276; WT yeast gro inh: 58.2*

Results for O=C(OCC(=O)N1CCCc2ccccc21)c1ccc(Cl)nc1 ?
KCC2 mod: 1.01; L major viab: -3.7; Insulin prom inh: 80.0*; Ins promoter up: 0.95; ROMK primary: 0.815; WT yeast gro inh: 15.5

How did O=C(C1=C[C@H](c2ccccc2)C[C@H](OCCCCO)O1)N1CCOCC1 do in these assays?
KCC2 mod: 0.384; L major viab: -7.8; Ins promoter up: 0.53; WT yeast gro inh: -8.4

Results for CCN(CCC(=O)Nc1cc([N+](=O)[O-])ccc1OC)Cc1ccccc1 ?
KCC2 mod: -0.0375; L major viab: 67.4*; Insulin prom inh: 0.0; Ins promoter up: -0.4; ROMK primary: -0.174; WT yeast gro inh: -6.1

Results for Oc1ccccc1N=Nc1ccccc1O ?
KCC2 mod: -0.703; L major viab: 99.6*; Insulin prom inh: -118.2; Ins promoter up: inconclusive; ROMK primary: 0.0151; WT yeast gro inh: 9.9

Results for O=C(N/C(=C\c1cccs1)C(=O)N1CCOCC1)c1cccs1 ?
KCC2 mod: 1.15; L major viab: -7.9; Insulin prom inh: 77.8*; Ins promoter up: 0.42; ROMK primary: 0.213; WT yeast gro inh: 3.0

What do the screens show for `COc1ccc(CCC(=O)N2c3ccccc3CC2C)cc1` (stereo not drawn)?
KCC2 mod: -1.42; L major viab: -3.2; Insulin prom inh: -41.7; WT yeast gro inh: 6.5

How did CCC(=O)C1=C(O)C(c2cccc(Oc3ccccc3)c2)CCC1=O (stereo not drawn) do in these assays?
KCC2 mod: -1.06; L major viab: -7.5; Ins promoter up: 0.39; ROMK primary: -0.241; WT yeast gro inh: 63.2*

How did CCOC(=O)c1c(C2CC2)csc1NC(C)=O do in these assays?
KCC2 mod: -0.926; L major viab: -0.8; Insulin prom inh: -50.0; Ins promoter up: 0.52; WT yeast gro inh: -5.9

Source: PubChem BioAssay
